The values below come from article PMC4336329 (PLoS ONE, 2015).

Out of some 310,000 compounds screened, about 14,000 (4.5%) showed an effect of 50% or more. Effects have a minus sign here. What follows is part of a selection rich in strong results, with near analogues and random picks from the rest.
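Also: peak tail current of the secondary pulse compared with the same well before compound.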

Sequence of human ether-à-go-go-related gene (hERG) potassium channel (Q12809 whole entry, looked up): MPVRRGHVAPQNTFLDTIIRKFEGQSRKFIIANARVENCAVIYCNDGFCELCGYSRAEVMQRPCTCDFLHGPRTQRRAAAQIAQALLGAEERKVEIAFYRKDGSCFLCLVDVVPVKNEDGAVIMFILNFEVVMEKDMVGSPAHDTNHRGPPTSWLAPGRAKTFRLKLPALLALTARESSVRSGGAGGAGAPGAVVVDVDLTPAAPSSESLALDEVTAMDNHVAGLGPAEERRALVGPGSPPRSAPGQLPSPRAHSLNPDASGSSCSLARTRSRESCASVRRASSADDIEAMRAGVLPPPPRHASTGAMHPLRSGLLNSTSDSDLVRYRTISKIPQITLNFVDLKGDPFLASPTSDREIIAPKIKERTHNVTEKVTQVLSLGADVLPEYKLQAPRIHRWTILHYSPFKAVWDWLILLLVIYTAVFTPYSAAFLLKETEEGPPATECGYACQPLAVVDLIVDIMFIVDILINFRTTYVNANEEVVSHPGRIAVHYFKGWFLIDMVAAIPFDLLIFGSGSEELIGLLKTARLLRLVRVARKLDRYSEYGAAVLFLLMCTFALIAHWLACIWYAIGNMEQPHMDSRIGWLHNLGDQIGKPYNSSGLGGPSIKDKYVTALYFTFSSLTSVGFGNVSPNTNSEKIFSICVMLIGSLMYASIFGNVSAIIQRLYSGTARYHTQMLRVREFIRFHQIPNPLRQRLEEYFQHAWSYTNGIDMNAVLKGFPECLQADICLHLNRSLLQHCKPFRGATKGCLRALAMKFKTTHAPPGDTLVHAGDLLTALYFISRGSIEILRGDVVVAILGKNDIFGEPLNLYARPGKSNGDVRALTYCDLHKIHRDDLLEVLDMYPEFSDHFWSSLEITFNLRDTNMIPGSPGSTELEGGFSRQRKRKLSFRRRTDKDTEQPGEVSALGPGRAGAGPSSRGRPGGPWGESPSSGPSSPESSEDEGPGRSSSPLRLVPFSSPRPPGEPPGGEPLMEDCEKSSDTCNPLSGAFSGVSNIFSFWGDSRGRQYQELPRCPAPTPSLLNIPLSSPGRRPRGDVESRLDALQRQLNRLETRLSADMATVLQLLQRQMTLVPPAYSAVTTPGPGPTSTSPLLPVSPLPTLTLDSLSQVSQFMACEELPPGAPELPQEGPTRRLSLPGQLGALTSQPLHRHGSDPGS

The experiment addresses human ether-à-go-go-related gene (hERG) potassium channel (human, UniProt Q12809). Put plainly: primary screen, population patch clamp on CHO cells stably expressing hERG; higher = less effect of the substance.
In the case of `COC(=O)C1=C(C)N(c2cccc3ccccc23)C(=O)C1`, the “hERG current change (%, negative = inhibition) at 10uM” value amounted to -6.64%. Consider `Cc1ccc(-n2nc3c(=O)n(C(C)C(=O)NCc4ccco4)nc(C)c3c2C)cc1` (stereo not drawn), for which the “hERG current change (%, negative = inhibition) at 10uM” value was -41.3%.

Regarding `Cc1ccsc1-c1nc(CN2CCCC2c2ccc(F)cc2)c(C)o1` (stereo not drawn), the “hERG current change (%, negative = inhibition) at 10uM” value is reported as 24.9%.

As to `CCCCCCCOC(=O)C1=C(C)Nc2ncnn2C1c1cccs1` (stereo not drawn), the “hERG current change (%, negative = inhibition) at 10uM” value stood at -0.122%. On to `COc1ccc(C(=O)NCC(C)(C)N2CCOCC2)cc1S(=O)(=O)N1CCCC1`, for which the “hERG current change (%, negative = inhibition) at 10uM” value is listed as -8.82%. Regarding `CCC1CCCCN1S(=O)(=O)c1ccccc1` (stereo not drawn), the “hERG current change (%, negative = inhibition) at 10uM” value amounted to -13%. Next, `Cc1ccc(C)c(N2CCN(C(=O)c3ccc(CS(=O)Cc4ccc(Cl)cc4)o3)CC2)c1` (stereo not drawn): -26.9%; `COc1ccc(NC(=O)CN2CCC(NC(=O)c3ccc(OC)cc3)CC2)cc1`: -51.1%. In the case of `Cc1ccccc1CN1CCN(C(=O)c2cc(-c3ccncc3)nc3ccccc23)CC1`, the “hERG current change (%, negative = inhibition) at 10uM” value was -76.7%. As to `COc1ccc2sc(N(CCN(C)C)C(=O)c3ccc4ccccc4c3)nc2c1.Cl`, the “hERG current change (%, negative = inhibition) at 10uM” value was -0.0157%. For the molecule `Cl.OC(CN1C2=NCCN2c2ccccc21)c1ccc2c(c1)OCO2` (stereo not drawn), the “hERG current change (%, negative = inhibition) at 10uM” value was -63.6%. Consider `O=[N+]([O-])c1ccc(N2CCOCC2)cc1N1CCCCC1`, for which the “hERG current change (%, negative = inhibition) at 10uM” value came out at -5.12%. Next, `CCC1CCCCN1CCCNC(=O)c1ccc(CS(=O)(=O)c2ccccc2C)o1` (stereo not drawn): -26.5%; `COc1ccc2c(c1)cc1n2CCN=C1NN.Cl.O`: 2.89%; `COc1ccc(-n2cnc3cc(NS(=O)(=O)c4ccccc4)ccc32)cc1`: 7.83%. For `O=Cc1cn(CCC(=O)O)nc1-c1cc2ccccc2o1`, the “hERG current change (%, negative = inhibition) at 10uM” value is reported as -5.41%. Take `Nc1ccc(CCN2CCN(c3cccc(C(F)(F)F)c3)CC2)cc1`: the “hERG current change (%, negative = inhibition) at 10uM” value was -67.2%.

Take `Cc1cccc(OCC(O)Cn2c(N3CCCCC3)nc3c2c(=O)[nH]c(=O)n3C)c1` (stereo not drawn): the “hERG current change (%, negative = inhibition) at 10uM” value was 13%.

As to `Cc1cccc(-c2nc3c(c(SCC(=O)N4CCOCC4)n2)Cc2c(CO)cnc(C)c2O3)c1`, the “hERG current change (%, negative = inhibition) at 10uM” value was 5.78%.

As to `O=c1c2c3c(sc2n(CCN2CCCC2)c(=O)n1Cc1ccco1)CCCCC3`, the “hERG current change (%, negative = inhibition) at 10uM” value is -68.6%. As for `CN(C)c1ccc(CN2CCCCCC2)cc1`, the “hERG current change (%, negative = inhibition) at 10uM” value is reported as -6.11%. For `Cc1ccc(-c2nc(NC(=O)CSc3nnc4scc(-c5ccccc5)n34)ns2)cc1`, the “hERG current change (%, negative = inhibition) at 10uM” value was -1.19%. Take `CN(C)S(=O)(=O)c1ccc(C(=O)N2CCN=C2SCc2ccccc2)cc1`: the “hERG current change (%, negative = inhibition) at 10uM” value is given as 20.9%. `Cc1ccc(NC(=O)c2cc([N+](=O)[O-])ccc2NCc2cccnc2)cc1Cl`: the “hERG current change (%, negative = inhibition) at 10uM” value was -41.7%. Regarding `CC1CC(C)CN(CCCNC(=O)c2ccc3nc(N4CCOCC4)sc3c2)C1` (stereo not drawn), the “hERG current change (%, negative = inhibition) at 10uM” value is listed as -19.5%. Take `CCOc1ccc(C(=O)Nc2ccc(C(F)(F)F)n(C)c2=O)cc1`: the “hERG current change (%, negative = inhibition) at 10uM” value is reported as 14.5%. As for `CCc1ccc(NC(=O)CSc2nc(=O)n(CCCN3CCOCC3)c3c2CCC3)cc1`, the “hERG current change (%, negative = inhibition) at 10uM” value was -40%.

For `CN(C)C(=O)CSc1nnc([C@H](Cc2ccccc2)NC(=O)OC(C)(C)C)o1`, the “hERG current change (%, negative = inhibition) at 10uM” value was 5.98%. Regarding `NC(=O)c1ccc(N2CCN(c3ccccc3F)CC2)c([N+](=O)[O-])c1`, the “hERG current change (%, negative = inhibition) at 10uM” value came out at -25.5%. On to `CC1CCCN(C(=O)COC(=O)C2CCN(S(=O)(=O)c3c(Cl)cccc3Cl)CC2)C1` (stereo not drawn), for which the “hERG current change (%, negative = inhibition) at 10uM” value is on record as -39.4%. In the case of `O=C(Nc1ccccc1Cl)c1ccc(=O)[nH]n1`, the “hERG current change (%, negative = inhibition) at 10uM” value amounted to 8.03%. Consider `Cc1ccsc1-c1nc(C(N)=O)c2[nH]c(=O)n(-c3ccc(Cl)cc3)c2n1`, for which the “hERG current change (%, negative = inhibition) at 10uM” value is 1.51%. As for `Cc1c(C(=O)N2CCN(CCc3ccccn3)CC2)oc2ccc(F)cc12`, the “hERG current change (%, negative = inhibition) at 10uM” value was -72.1%. On to `COc1ccc(C2=Nn3c(nnc3-c3cc(C)[nH]n3)SC2)cc1`, for which the “hERG current change (%, negative = inhibition) at 10uM” value was -64%.

Consider `CC1CCCCN1CCn1c(=S)[nH]c2cc3c(cc2c1=O)OCO3` (stereo not drawn), for which the “hERG current change (%, negative = inhibition) at 10uM” value is reported as -29%. Turning to `COc1cc(OC)cc(C(=O)O/N=C(\N)c2ccccn2)c1`, the “hERG current change (%, negative = inhibition) at 10uM” value turned out to be 7.21%.

`Nc1ccc2nc(SCC(=O)c3ccccc3)sc2c1`: the “hERG current change (%, negative = inhibition) at 10uM” value was 9.11%. Turning to `COc1ccccc1CCC(=O)Nc1ccc(S(=O)(=O)Nc2cc(C)nc(C)n2)cc1`, the “hERG current change (%, negative = inhibition) at 10uM” value came to 12%. The result for `O=c1c2c3c(sc2n(CCN2CCOCC2)c(=O)n1Cc1ccco1)CCCCC3` reads -44.3%; that for `O=C(/C=C\c1ccccc1)NCC(=O)N/N=C/c1ccc(O)cc1O`, 9.48%. As for `COc1ccc(CCn2c(=N)c(C(=O)NC3CCCC3)cc3c(=O)n4cccc(C)c4nc32)cc1`, the “hERG current change (%, negative = inhibition) at 10uM” value was -77.8%. The result for `COc1ccc(N2CCN(c3nc(-c4cccs4)nc4ccccc34)CC2)cc1` reads 14.4%. As for `Cn1nc(C(F)(F)F)c(-c2ccc(Br)cc2)c1NC(=O)c1ccco1`, the “hERG current change (%, negative = inhibition) at 10uM” value was -63.5%. Turning to `COc1ccc(-n2c(C)cc(C)c(C(C)=O)c2=S)cc1`, the “hERG current change (%, negative = inhibition) at 10uM” value is -2.39%. Take `C=CCn1c(COc2ccc(Cl)cc2)nnc1SCc1ccc(C#N)cc1`: the “hERG current change (%, negative = inhibition) at 10uM” value is -69.8%. The result for `CNC(=O)c1ccsc1NC(=O)CCS(=O)(=O)c1ccc(Cl)cc1` reads -18.1%. The result for `O=[N+]([O-])c1ccc(Cc2ccccn2)c([N+](=O)[O-])c1` reads -50.2%; that for `Cn1cc(Br)c(C(=O)Nc2c(F)c(F)c(F)c(F)c2F)n1`, -6.6%. With `CC1CCN(C(=O)c2cccc(S(=O)(=O)N3CCN(c4ccccc4)CC3)c2)CC1`, the “hERG current change (%, negative = inhibition) at 10uM” value is 2.41%.

On to `CCOC(=O)c1c(NC(=O)CC)sc2c1CCN(Cc1ccccc1)C2.Cl`, for which the “hERG current change (%, negative = inhibition) at 10uM” value came out at -14.5%.

For `CCCCn1c(N)c(N(CC(C)C)C(=O)CSC(C)C(=O)Nc2cc(C)on2)c(=O)[nH]c1=O` (stereo not drawn), the “hERG current change (%, negative = inhibition) at 10uM” value is 9.14%. As to `CCOC(=O)Cn1c(=O)c2c(nc(N3CCCCC3)n2Cc2ccccc2)n(C)c1=O`, the “hERG current change (%, negative = inhibition) at 10uM” value was -40.4%. Regarding `COC(=O)CSc1nc(C2CC2)nc2ccccc12`, the “hERG current change (%, negative = inhibition) at 10uM” value was -11.5%. Regarding `NC(=O)C1=C[C@H](C2CCCCC2)C[C@H](OCc2ccc(CO)cc2)O1`, the “hERG current change (%, negative = inhibition) at 10uM” value is 2.51%.

Regarding `COC(=O)c1ccc(C23CC4(C2)[C@H](CN(Cc2cccnc2)[C@@H]4c2ccccc2)C3c2ccccc2)cc1` (stereo partly drawn), the “hERG current change (%, negative = inhibition) at 10uM” value is listed as 12.8%. `COc1nc(OC)nc(N2CCC(C(=O)NCc3ccc(F)cc3)CC2)n1`: the “hERG current change (%, negative = inhibition) at 10uM” value was found to be -44.9%. The result for `Cc1cc(C)c(S(=O)(=O)N2CCN(c3ccccc3)CC2)c(C)c1` reads 16.5%; that for `CCOC(=O)C1(CCc2ccccc2)CCN(Cc2ccco2)CC1`, -76.5%; that for `O=C1CC2OCC=C3CN4CCC56c7cc([N+](=O)[O-])ccc7N1C5C2C3CC46` (stereo not drawn), -22.4%. `O=C(Nc1cccnc1)c1ccccc1NS(=O)(=O)c1ccc(F)cc1`: the “hERG current change (%, negative = inhibition) at 10uM” value is recorded as -11.5%.
